Only a selection was taken, and hits are over-represented in it overall.
KDM5B inhibitor: inhibitors of human KDM5B histone demethylase | Q9UGL1 | KDM5B demethylase, FDH-coupled NADH fluorescence (FDH is formaldehyde dehydrogenase) | Potency, µM (series often up to 57.7 µM), actives largely listed as inhibitors | 2.6% of 220,000 active | AID 1347165; active = well fitted inhibition curve with a large enough effect; also: 0% is about no effect; nearly all actives have a fitted effect of over 70% in size
Target sequence (Q9UGL1 whole entry, looked up): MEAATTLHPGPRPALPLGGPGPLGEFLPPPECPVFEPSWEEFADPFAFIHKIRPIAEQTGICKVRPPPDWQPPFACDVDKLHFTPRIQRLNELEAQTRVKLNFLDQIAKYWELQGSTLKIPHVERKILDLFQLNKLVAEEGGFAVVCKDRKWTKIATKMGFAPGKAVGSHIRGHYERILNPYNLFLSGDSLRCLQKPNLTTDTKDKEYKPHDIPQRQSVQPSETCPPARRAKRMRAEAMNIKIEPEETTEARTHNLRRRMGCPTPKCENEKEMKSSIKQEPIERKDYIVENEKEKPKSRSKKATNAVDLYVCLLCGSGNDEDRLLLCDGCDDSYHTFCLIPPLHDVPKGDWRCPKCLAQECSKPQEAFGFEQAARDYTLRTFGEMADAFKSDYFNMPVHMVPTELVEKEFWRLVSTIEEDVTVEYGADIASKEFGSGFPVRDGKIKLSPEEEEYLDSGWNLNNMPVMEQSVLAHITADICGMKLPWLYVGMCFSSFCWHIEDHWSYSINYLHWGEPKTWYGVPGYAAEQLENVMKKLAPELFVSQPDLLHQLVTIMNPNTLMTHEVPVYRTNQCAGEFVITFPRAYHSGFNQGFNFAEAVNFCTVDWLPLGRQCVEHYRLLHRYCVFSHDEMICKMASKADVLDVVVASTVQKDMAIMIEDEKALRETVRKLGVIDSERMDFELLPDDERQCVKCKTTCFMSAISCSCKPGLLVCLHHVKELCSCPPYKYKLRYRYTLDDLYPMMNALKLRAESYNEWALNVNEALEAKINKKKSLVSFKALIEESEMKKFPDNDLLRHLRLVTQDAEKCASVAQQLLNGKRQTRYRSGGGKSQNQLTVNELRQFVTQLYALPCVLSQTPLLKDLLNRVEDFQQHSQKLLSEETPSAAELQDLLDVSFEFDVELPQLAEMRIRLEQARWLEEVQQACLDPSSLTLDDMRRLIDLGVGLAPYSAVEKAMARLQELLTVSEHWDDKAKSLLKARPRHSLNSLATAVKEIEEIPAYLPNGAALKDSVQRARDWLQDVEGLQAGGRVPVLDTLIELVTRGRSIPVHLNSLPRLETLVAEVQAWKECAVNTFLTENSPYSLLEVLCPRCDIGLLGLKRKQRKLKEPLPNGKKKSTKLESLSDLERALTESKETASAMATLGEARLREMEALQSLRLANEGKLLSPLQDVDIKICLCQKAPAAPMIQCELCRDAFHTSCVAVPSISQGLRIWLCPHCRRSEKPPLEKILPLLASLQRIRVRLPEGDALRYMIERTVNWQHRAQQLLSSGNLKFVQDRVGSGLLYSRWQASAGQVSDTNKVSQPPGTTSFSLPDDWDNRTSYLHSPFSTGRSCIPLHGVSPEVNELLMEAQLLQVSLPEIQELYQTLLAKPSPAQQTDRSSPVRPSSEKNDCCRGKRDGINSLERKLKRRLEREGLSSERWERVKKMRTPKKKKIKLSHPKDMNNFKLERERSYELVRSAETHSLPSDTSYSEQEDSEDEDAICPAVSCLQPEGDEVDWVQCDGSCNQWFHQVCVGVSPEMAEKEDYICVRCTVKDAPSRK
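Measured: NADH fluorescence change, 30 min, RT. System: KDM5BΔAP 200 nM final, H3K4me3 peptide, α-KG, Fe(II), ascorbate, NAD⁺ plus FDH, pH 7.5 HEPES. Compounds: titrated, 10 min pre-incubation with enzyme.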
An asterisk follows results filed as active; i = inactive. Potency is read from the fitted curve at half-maximal effect.

SMILES | KDM5B inhibitor
O=C(c1ccc(C(F)(F)F)cc1)N1CCC2(C1)C(=O)N(CCc1ccccc1)c1ccccc12 (centres undefined) | i
CCOc1ccc(NC(=O)C(Sc2ccccc2)c2ccccc2)cc1 (centres undefined) | i
Cc1noc(-c2cccn3c(CNC(=O)c4cccnc4)nnc23)n1 | 28µM*
CN1CCCN(S(=O)(=O)c2ccc(C(F)(F)F)cc2)c2ccccc21 | 14µM*
COc1ccccc1N1CCN(C(=O)C[C@@H]2C[C@@H](C(C)C)[C@H](CC#N)C=C2C)CC1 | i
COCCN1C(=O)[C@@H]2C[C@@H](CN2Cc2ccccc2)Oc2ccccc21 | i
C/C(=N/NC(=O)C1CC1)c1ccc(C)cc1 | i
Cc1ccc(Cn2c(SCC(=O)NC(C)(C)C)nc3c(sc4ncccc43)c2=O)cc1 | i
O=S(=O)(CCNCc1ccc(Cl)c(Cl)c1)Cc1ccccc1 | i
O=C(CN1CCN(c2ccc(C(F)(F)F)cn2)CC1)NC1CCS(=O)(=O)C1 (centres undefined) | i
COC(=O)CNC(=O)c1ccc2ccccc2c1 | i
c1ccc2c(NC3C4CC5CC(C4)CC3C5)nc(N3CCCC3)nc2c1 (centres undefined) | i
COc1ccc(C(=O)N(Cc2ccc(N(C)C)cc2)CC2CCCO2)cc1 (centres undefined) | i
CC1(C)CNC(=O)c2nc(CCSCc3ccco3)[nH]c2C1 | i
Cc1cc(C(=O)OCC(=O)Nc2c(C)cccc2C)c2ccccc2n1 | i
CCc1noc(-c2ccn3c(CNC(=O)c4ccccc4C)nnc3c2)n1 | i
CCCCCSc1nc2c(c(=O)[nH]c(=O)n2C)n1Cc1ccc(Cl)cc1 | i
CN(C)C[C@@H]1CN(S(C)(=O)=O)C[C@H]1NC(=O)c1nccn1C | i
CCOC(=O)c1[nH]c(C)c(/C(Br)=C/Br)c1C | i
COc1ccc(OC)c(C(C)NC(=O)CSC(C)(C)C)c1 (centres undefined) | i
Cc1noc(C)c1-c1cc2cc(CN(C)C)oc2c(NCc2ccccc2)n1 | i
Cn1ccc(NC(=O)c2ccc3c(c2)NC(C)(CCCCc2ccccc2)CO3)n1 (centres undefined) | 32µM*
COc1ccc(-c2onc(C)c2C(=O)NCCOc2ccccc2)cc1 | i
COc1ccc(CC(=O)NCc2nnc(SCC(=O)c3ccc(Cl)cc3Cl)n2C)cc1 | i
COC(=O)C(C(=O)OC)C(CC(C(C(=O)OC)C(=O)OC)C(C(=O)OC)C(=O)OC)c1cc(OC)ccc1Br (centres undefined) | i
SMILES | KDM5B inhibitor
COc1ccc2cc(C(=O)NC3CCS(=O)(=O)C3)[nH]c2c1 (centres undefined) | i
COc1ccc(S(=O)(=O)NCC2CCCN(C(=O)c3cccnc3C)C2)cc1 (centres undefined) | i
Cc1nnnn1-c1cccc(C(=O)N2CCCC3(CC2)CNC(=O)O3)c1 (centres undefined) | i
O=C(COc1ccccc1)Nc1cccn2nc(C3CCC3)nc12 | i
COc1ccc(C(=O)NCc2nnc3cc(-c4nc(C(C)C)no4)ccn23)cc1F | 10µM*
CC1(C)CC(NC(=S)Nc2ccc(SC(F)F)cc2)CC(C)(C)N1 | i
O=C(NCC1CCCO1)c1cc(-c2ccccc2F)cc2c1OCCN2Cc1cccnc1 (centres undefined) | 20µM*
CN(C)CCC#CC(O)(c1ccccc1)C1CCCCC1 (centres undefined) | i
O=C(Nc1ccccc1C(=O)N1CCOCC1)c1cccc(Br)c1 | i
COCCn1ccc2c(C3=CCOCC3)nc(-c3ccc4cn[nH]c4c3)cc21 | 40µM*
CC(=O)c1ccc(NC(=O)C2(c3ccc(Br)cc3)CCCC2)cc1 | i
Cc1cc(C)cc(NC(=O)C2CC(=O)n3c(nc4ccccc43)N2)c1 (centres undefined) | i
CCCn1nc(C(=O)Nc2ccc(F)c(S(=O)(=O)N3CCOCC3)c2)c2ccccc2c1=O | i
COc1ccc(NC(=O)C(=O)c2c(C)n(C)c3ccccc23)cc1 | i
Cc1cc(C(=O)NCC2Cn3cccc3CN2Cc2ccccc2)n[nH]1 (centres undefined) | 32µM*
Cc1ccc(C(C)(C)C)cc1CC(=O)O | i
O=C(Nc1nc(-c2cccs2)cs1)C1CC(=O)N(c2ccccc2F)C1 (centres undefined) | i
COc1ccc(-c2cc3c(cn2)CN(CCc2ccccc2)CCN3)cc1OC | 35µM*
O=C(c1ccc(F)cc1Cl)N1CCC2(CC1)NC(=O)N(c1ccccc1Cl)N2 | i
COc1cc(F)ccc1-c1ccnc2nc(CC(C)C)nn12 | 28µM*
Cc1ccc(C(=O)C(Cl)c2ccc(C)cc2)cc1 (centres undefined) | i
Cc1ccnn1CCC(=O)Nc1nn(C)c2cccc(N3CCOCC3)c12 | 28µM*
CCn1c(=O)c2ccnn2c2ccc(C(=O)O)cc21 | 22µM*
Cc1ccc(C(=O)NCC(=O)N2CCCCCC2)cc1 | i
COc1ccc(CC(=O)N2N=C(c3cccc(Br)c3)CC2(O)C(F)(F)F)cc1 (centres undefined) | i
SMILES | KDM5B inhibitor
CCCn1nc(C)cc1CN(CC)C(=O)C1CCN(c2cnn(C)c(=O)c2)C1 (centres undefined) | i
O=C(O)c1ccnc2ccccc12 | i
CCC(C(=O)NCc1ccc(C(=O)OC)cc1)c1ccccc1 (centres undefined) | i
COc1ccc(C(=O)NC2CCCC2)c(OC)c1 | i
CCOC(=O)c1ccc(NCc2ccnc(N3CCOCC3)c2)nc1 | i
O=C(Nc1nc(-c2cc3ccccc3oc2=O)cs1)c1ccc([N+](=O)[O-])cc1 | i
CC1CCN(CCc2nc3c([nH]2)CC(C)(C)CNC3=O)CC1 | i
COc1ccc(Nc2ccc3c(n2)CN(Cc2ccccc2F)C(=O)CO3)cc1 | 35µM*
c1ccc2cc(-c3ccn[nH]3)ccc2c1 | i
CCCCCn1c(=O)[nH]c2cc(C(=O)NCc3ccc(Cl)cc3)ccc2c1=O | i
CCOC(=O)c1oc2cc(OCC(N)=O)ccc2c(=O)c1-c1ccc(Br)cc1 | i
O=C(O)c1ccc(CN2C[C@@H](F)[C@@H](OCc3nc4ncccc4[nH]3)C2)cc1 | i
CN1CC2(CCN(C(=O)c3ccc4ccccc4n3)CC2)CC1C(=O)N1CCOCC1 (centres undefined) | i
Fc1ccccc1-c1nnc(SCc2cccc(F)c2F)n1C1CC1 | i
O=C(Cn1cnc(S(=O)(=O)N2CCc3ccccc32)c1)NC1CCCCCC1 | i
O=C(NCc1cccnc1)C(=O)NCC(c1ccco1)N1CCOCC1 (centres undefined) | i
O=C(Nc1ccc(Cl)cc1Cl)c1ccnc2[nH]ccc12 | i
Cc1noc(C)c1CCC(=O)N[C@@H]1CN(c2ccncn2)C[C@H]1CN(C)C | i
CC(Sc1n[nH]c(-c2cccs2)n1)C(=O)Nc1cccc(Cl)c1Cl (centres undefined) | i
COCCn1cnc2ccc(-c3cccc(C(F)(F)F)c3)nc2c1=O | i
CCC(NC(=O)c1ccc2nc(-c3ccc(F)cc3)cn2c1)c1ncc(C)[nH]1 (centres undefined) | 25µM*
CCN(CC)CC1CCN(C(=O)c2ccc3cc[nH]c3c2)CC1 | i
Cn1cc2c3c(cccc31)CN(C(=O)C1CCC1)CC2 | 32µM*
CC(C)Oc1cccc2c1c(NC(=O)c1ccn(C)n1)nn2Cc1ccccc1 | 25µM*
O=[N+]([O-])c1cccc(/C=N/NC(=S)Nc2ccccc2)c1 | i
SMILES | KDM5B inhibitor
CCC1CCc2sc(C(=O)NC3CC3)cc2C1 (centres undefined) | i
COc1ccc(-c2ccc3c(n2)CN(CCOc2ccccc2)C(=O)CO3)cc1 | 13µM*
COC(=O)c1nc2ccccc2nc1N1CCN(c2cc(C)ccc2C)CC1 | i
O=C(NCc1ccncc1)c1nc2c(o1)CCN(CCCc1ccccc1)CC2 | i
Cc1ccc(C)c(NC(=O)c2csc3c2CCCCC3)c1 | i
Cc1cc2c(-c3ccc(CO)cc3)nc(-c3c(C)noc3C)cc2[nH]1 | i
CCCOc1ccc(-c2[nH]c3c(c2-c2ccc(OC)cc2)c(=O)[nH]c(=O)n3C)cc1 | i
COc1cccc(OC)c1C(=O)C1CC(=O)Nc2c1c(C)nn2-c1cccc(C)c1C (centres undefined) | i

Compound activity: PubChem, National Center for Advancing Translational Sciences (NCATS)
